The text below walks through data of PubChem BioAssay.

Experiment [1] in a line: resazurin metabolic signal in HepG2 cells – cell-based, resazurin fluorescence, 24 h, PK04 Diversity Set, profiling panel (AID 1172). Further: test concentration not given here. Conditions: HepG2 viability, higher = more signal. In general terms: The colour change of resazurin is a common sign of viable cells or microbes.
The nature of experiment [2]: budding yeast growth changes without added modifier – OD600, strain BY4716, 24 h, basal condition, primary screen (AID 1173). Conditions: S. cerevisiae BY4716 growth, OD600, 24 h; higher = more signal, called active from +8 up or from −8 down.
A short description of experiment [3]: viability profiling in MM1S myeloma cells – cell-based, resazurin fluorescence, basal, 24 h, PK04 Diversity Set, profiling panel (AID 1174).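 Further: MM1S multiple myeloma cell line; test concentration not given here.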 To be noted: higher = more signal, called active from +8 up or from −8 down.
For experiment [4], the target named is Dihydroorotate dehydrogenase (quinone), mitochondrial (Plasmodium falciparum (isolate 3D7)) (UniProt Q08210). In words: inhibition of P. falciparum DHODH – biochemical, C-terminal His tag, absorbance 600 nm, primary screen (AID 1175).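 Further: recombinant parasite enzyme with a five histidine tag at its C terminus; test concentration not given here.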 Conditions: PfDHODH enzyme, DCIP absorbance 600 nm; higher = more signal, called active from +8 up or from −8 down.
Experiment [5] can be described thus: inhibition of PAO1 biofilm formation – strain PAO1, LB-PBS medium, absorbance 600 nm, primary screen (AID 1176). Further: test concentration not given here. To be noted: P. aeruginosa PAO1 growth/biofilm, A600, 12 h; higher = more signal.
The nature of experiment [6]: growth modulation of vineyard yeast isolate – strain RM11-1a, OD600, basal, 24 h, primary screen (AID 1177).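 Further: cultures grown under basal conditions with no added stressor; test concentration not given here.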 To be noted: S. cerevisiae RM11-1a growth, OD600, 24 h; higher = more signal, called active from +8 up or from −8 down.
Experiment [7] in a line: growth of efflux-deficient E. coli DRC39 – strain DRC39, OD650, 24 h, E. coli filamentation inducers, primary screen (AID 1178).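 Further: growth measured as culture turbidity by optical density at 650 nm; test concentration not given here.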 To be noted: E. coli DRC39 acrAB, higher = more signal, called active from +8 up or from −8 down.
A short description of experiment [8]: growth of efflux-deficient E. coli DRC39 – strain DRC39, OD650, 48 h, E. coli filamentation inducers, primary screen (AID 1179).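 Further: screen aims at cell division blockers that make cells filament.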 To be noted: E. coli DRC39 delta-acrAB growth, higher = more signal, called active from +8 up or from −8 down.
The nature of experiment [9]: viability profiling in RPMI8226 myeloma cells – cell-based, resazurin fluorescence, basal, 24 h, PK04 Diversity Set, profiling panel (AID 1180).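 Further: RPMI8826 multiple myeloma cell line at 5000 cells per well; test concentration not given here.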 Conditions: higher = more signal.
Experiment [10] has as its target E3 ubiquitin-protein ligase XIAP (Homo sapiens) (UniProt P98170). In words: small molecules binding XIAP protein – biophysical, small-molecule microarray, fluorescence 635 nm, primary screen (AID 1181).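 Further: score merges 667 nm emission and signal to noise over triplicate slides.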 To be noted: higher = more signal.

Calls of active or inactive are those of the source. Unless noted, how the calls were made is not given here.

Dihydroorotate dehydrogenase (quinone), mitochondrial (Plasmodium falciparum (isolate 3D7)), sequence (Q08210 whole entry, looked up): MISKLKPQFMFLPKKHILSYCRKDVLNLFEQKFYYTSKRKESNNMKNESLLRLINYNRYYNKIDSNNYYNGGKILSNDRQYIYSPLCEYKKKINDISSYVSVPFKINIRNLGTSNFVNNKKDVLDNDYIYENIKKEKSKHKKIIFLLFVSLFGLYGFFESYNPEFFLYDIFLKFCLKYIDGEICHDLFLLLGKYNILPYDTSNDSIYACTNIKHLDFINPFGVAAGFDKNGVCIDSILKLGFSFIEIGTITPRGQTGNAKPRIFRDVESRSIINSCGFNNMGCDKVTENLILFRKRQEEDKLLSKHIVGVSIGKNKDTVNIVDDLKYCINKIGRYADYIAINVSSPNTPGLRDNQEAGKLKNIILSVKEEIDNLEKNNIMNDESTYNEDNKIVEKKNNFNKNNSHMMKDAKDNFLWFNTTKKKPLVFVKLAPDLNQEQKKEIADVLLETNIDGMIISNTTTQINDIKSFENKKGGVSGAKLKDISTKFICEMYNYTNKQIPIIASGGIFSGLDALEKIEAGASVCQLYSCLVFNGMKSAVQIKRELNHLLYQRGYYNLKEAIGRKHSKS
E3 ubiquitin-protein ligase XIAP (Homo sapiens), sequence (P98170 whole entry, looked up): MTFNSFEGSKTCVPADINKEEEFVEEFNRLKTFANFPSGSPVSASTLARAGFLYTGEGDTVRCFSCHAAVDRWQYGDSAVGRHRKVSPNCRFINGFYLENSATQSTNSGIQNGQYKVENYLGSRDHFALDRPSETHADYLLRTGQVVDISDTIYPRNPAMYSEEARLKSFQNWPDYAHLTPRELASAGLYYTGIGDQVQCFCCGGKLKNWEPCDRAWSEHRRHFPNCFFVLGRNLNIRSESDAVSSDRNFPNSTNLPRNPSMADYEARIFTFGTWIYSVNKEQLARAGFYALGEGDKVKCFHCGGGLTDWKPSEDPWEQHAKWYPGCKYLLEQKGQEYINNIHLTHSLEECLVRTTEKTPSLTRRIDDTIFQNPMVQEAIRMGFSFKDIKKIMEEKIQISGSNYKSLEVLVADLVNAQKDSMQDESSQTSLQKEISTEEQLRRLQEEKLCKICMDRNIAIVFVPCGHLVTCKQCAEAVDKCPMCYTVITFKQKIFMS

In the case of `CCN1C(=O)[C@H]2[C@H]3[C@H](O)[C@H](O)CC(=NOCC(C)C)[C@@H]3CC[C@H]2C1=O`, the z-score is 0.424 in experiment [1]; -0.18 (inactive) in [2]; -0.243 (inactive) in experiment [3]; 0.99 (inactive) in [5]; -0.589 (inactive) in experiment [6]; -0.556 (inactive) in experiment [7]. The figures for the z-score in experiment [8] and in experiment [9] were -1.86 (inactive) and 0.279, respectively. Also, the composite z-score was -0.423 (inactive) in experiment [4] and -0.0696 in [10].

`C[C@H]1CC[C@H]2C(=O)O[C@H](COc3ccc(C(C)(C)C)cc3)CN2[C@@H]1c1ccc(Br)cc1`: the z-score in experiment [1] is -0.158; in experiment [2], -0.407 (inactive); in experiment [3], 0.422 (inactive); in [5], -0.409 (inactive); in experiment [6], -0.0809 (inactive); in experiment [7], -1.42 (inactive). Also, the z-score is -1.37 (inactive) in [8] and 0.432 in experiment [9]. For the same compound, the composite z-score in experiment [4] is 0.159 (inactive); in experiment [10], -0.19.

In the case of `CCOC(=O)[C@H](CC(C)C)NC(=O)CCC1CC(OC(=O)NCc2ccc3c(c2)OCO3)CC2(CCCC(COC(=O)NCCCN3CCCC3=O)O2)O1` (stereo not given in full), the z-score in [1] is 0.217; in experiment [2] it was -1.17 (inactive); in experiment [3], 0.595 (inactive); in [5] it was 0.38 (inactive); in experiment [6] it was 0.564 (inactive); in [7], 0.877 (inactive). For the same compound, the z-score in experiment [8] was 0.0512 (inactive); in experiment [9], 1.24. In addition, the results for the composite z-score in experiment [4] and in experiment [10] were -1.42 (inactive) and -0.145, respectively.

In the case of `COC(=O)CC=C[C@H](C)[C@@H](OCc1cccc(Br)c1)[C@@H](C)[C@H](OC)C1CCCCC1`, the z-score is -0.363 in experiment [1]; -0.949 (inactive) in experiment [2]; 0.0742 (inactive) in experiment [3]; -1.16 (inactive) in experiment [5]; 0.161 (inactive) in [6]; 0.474 (inactive) in experiment [7]. Besides, the z-score in [8] was -0.596 (inactive); in experiment [9] it was -0.171. Also, the composite z-score is -0.498 (inactive) in [4] and -0.318 in experiment [10].

`COC(=O)[C@@H]1CC[C@@H](C)[C@H](c2ccc(Br)cc2)N1`: the z-score in [1] is 0.0869; in experiment [2] it was -0.176 (inactive); in experiment [3] it was -0.0484 (inactive); in experiment [5], 0.766 (inactive); in [6] it was -0.0446 (inactive); in experiment [7], -0.234 (inactive). In addition, the z-score was -0.0612 (inactive) in experiment [8] and 0.429 in [9]. The composite z-score in experiment [4] is -0.275 (inactive); in experiment [10] it was 0.0548.

On to `Cc1cc2c(nc1C)CCCCN2CC(C)ON=C[C@@H](C)[C@H](OCc1ccccc1)C(C)C` (stereo not given in full), for which the z-score in experiment [1] is 1.48; in experiment [2], -5.49 (inactive); in experiment [3], 0.674 (inactive); in experiment [5] it was 0.675 (inactive); in experiment [6], -1.02 (inactive); in experiment [7], -0.152 (inactive). The z-score in experiment [8] was -0.4 (inactive); in [9], 1.4. In addition, the figures for the composite z-score in experiment [4] and in experiment [10] were -0.983 (inactive) and 0.0856, respectively.

As for `CC(C)=CCCC(C)=CCON=C1C[C@@H](O)[C@@H](O)[C@@H]2[C@@H]3C(=O)N(C[C@@H]4CCCO4)C(=O)[C@@H]3CC[C@H]12`, the z-score in [1] is 0.164; in experiment [2] it was -1.72 (inactive); in [3], -0.58 (inactive); in experiment [5], 0.295 (inactive); in [6] it was 1.8 (inactive); in experiment [7], -0.169 (inactive). In addition, the figures for the z-score in experiment [8] and in [9] were -0.543 (inactive) and -0.251, respectively. The composite z-score in experiment [4] is 0.0911 (inactive); in experiment [10], -0.217.

As to `CCOC(=O)[C@H](CC(C)C)NC(=O)CCC1CC(OC(=O)NCc2cccc3ccccc23)CC2(CCCC(COC(=O)NCCCN3CCCC3=O)O2)O1` (stereo not given in full), the z-score is 0.281 in experiment [1]; -0.761 (inactive) in experiment [2]; 0.826 (inactive) in experiment [3]; -0.47 (inactive) in experiment [5]; 0.209 (inactive) in experiment [6]; -0.134 (inactive) in [7]. Also, the z-score in [8] is 0.323 (inactive); in [9], -0.241. Besides, the composite z-score was 0.0067 (inactive) in [4] and -0.104 in experiment [10].

Consider `C#CCCCON=C1C[C@@H](O)[C@@H](O)[C@@H]2[C@@H]3C(=O)N(C(C)(C)C)C(=O)[C@@H]3CC[C@@H]12`, for which the z-score was -0.202 in experiment [1]; 0.595 (inactive) in [2]; -1.24 (inactive) in [3]; 0.0001 (inactive) in experiment [5]; 0.438 (inactive) in experiment [6]; -0.35 (inactive) in [7]. Besides, the figures for the z-score in experiment [8] and in [9] were -0.278 (inactive) and 0.0444, respectively. The composite z-score in experiment [4] is 0.289 (inactive); in experiment [10], -0.0939.

As to `CON=CC[C@@H]1C=C[C@H](OC(C)=O)[C@@H](COC(C)=O)O1`, the z-score in experiment [1] is -0.144; in experiment [2], -0.0768 (inactive); in experiment [3], 0.0181 (inactive); in experiment [5] it was -0.0903 (inactive); in experiment [6], 0.964 (inactive); in experiment [7] it was 0.736 (inactive). For the same compound, the results for the z-score in experiment [8] and in [9] were -1.17 (inactive) and -0.143, respectively. The composite z-score in [4] is -1.1 (inactive); in [10] it was 0.502.

As to `O=C1OCCC=C1C(O)CCc1ccccc1` (stereo not given), the z-score in experiment [1] was 0.0362; in [2], -0.567 (inactive); in experiment [3] it was -0.649 (inactive); in [5], -0.564 (inactive); in experiment [6] it was -0.415 (inactive); in [7], 0.258 (inactive). For the same compound, the figures for the z-score in [8] and in experiment [9] were 0.137 (inactive) and -0.573, respectively. The composite z-score in experiment [4] was -0.0757 (inactive); in experiment [10], -0.202.

As for `C=CC1=C[C@H](O)[C@@H]2O[C@@H]2C12OCCCO2`, the z-score was 0.257 in [1]; 0.301 (inactive) in experiment [2]; -0.458 (inactive) in experiment [3]; 0.262 (inactive) in [5]; -0.838 (inactive) in experiment [6]; 0.451 (inactive) in experiment [7]. Besides, the z-score in experiment [8] is 0.489 (inactive); in experiment [9], -0.38. For the same compound, the results for the composite z-score in experiment [4] and in experiment [10] were 0.695 (inactive) and -0.03, respectively.

`C#CCCCON=C1C[C@@H](O)[C@@H](O)[C@@H]2[C@@H]3C(=O)N(Cc4ccccc4)C(=O)[C@@H]3CC[C@@H]12`: the z-score in [1] was 0.71; in experiment [2], -0.878 (inactive); in experiment [3] it was 0.736 (inactive); in experiment [5], -0.601 (inactive); in experiment [6] it was -0.0952 (inactive); in experiment [7], 0.777 (inactive). Moreover, the z-score in experiment [8] was 1.2 (inactive); in experiment [9], 0.886. The composite z-score is -1.23 (inactive) in [4] and -0.267 in experiment [10].
